Six compounds from PubChem BioAssay AID2639 (National Center for Advancing Translational Sciences (NCATS), 2010) can be followed below.

Active and inactive are the calls of the source. Where a call stands in place of a potency, no number is given. The call rests on the fitted dose curve.

A short description of the assay: Platelet Aggregation Secondary Assay for Inhibitors of Platelet Integrin alphallb-beta3. Particulars: platelet-rich plasma, ADP-induced aggregation, absorbance 563 nm. From the text:
NIH Molecular Libraries Probe Production Network [MLPCN] NIH Chemical Genomics Center [NCGC] MLPCN Grant: 1 R03 MH083257-01 Assay Provider: Barry Coller, Rockefeller University NCGC Assay Overview: The alphaIIbbeta3 receptor plays a vital role in hemostasis and thrombosis, where receptor deficiency causes the hemorrhagic disorder, Glanzmann thrombasthenia, and uncontrolled receptor activation causes thrombosis and blood vessel occlusion. Small molecule inhibitors of alphaIIbbeta3, tirofiban and eptifibatide, have undesirable side effects thought to arise from conformational changes in alphaIIbbeta3. These changes transiently activate the receptor to cause spontaneous platelet aggregation and thrombus formation. […] This secondary assay measures platelet aggregation (Blue et al., 2008). Platelets are induced to aggregate and aggregation is tracked by the change in absorbance over time. Inhibitors of alphaIIbbeta3 block platelet aggregation and decrease the rate of change in absorbance.
NCGC Assay Protocol Summary: Untreated 96-well polystyrene plates (Nunc, Rochester, NY) were blocked for at least 1 hour with HBMT (138 mM NaCl, 12 mM NaHCO3, 10 mM HEPES, 2.7 mM KCl, 0.4 mM NaH2PO4, 0.1% glucose, 0.35% BSA, pH 7.4). Compounds (33 uL in HBMT) and citrated platelet-rich plasma (67 uL) were added to the wells. After plates equilibrated at 37 C in the plate reader (SpectraMax; Molecular Devices, Sunnyvale, CA) for 10 minutes, aggregation was initiated by adding ADP (5 uM final concentration; Chrono-Log Corp, Havertown, PA). Absorbance (Abs) was measured at 563 nm every 10 seconds with 3 seconds of shaking between determinations for 8 minutes. Reference Blue R, Murcia M, Karan C, Jirouskova M, and Coller BS. Application of high-throughput screening to identify a novel alphaIIb-specific small- molecule inhibitor of alphaIIbbeta3-mediated platelet interaction with fibrinogen. Blood. 2008, 111(3):1248-56
Consider `CCc1nn2c(=O)c(C)c(N3CCNCC3)nc2s1`, for which the result was inactive.

Regarding `CCc1nn2c(=O)c(F)c(N3CCNCC3)nc2s1`, the Potency is 8.3 µM (active).

As for `O=c1cc(N2CCNCC2)nc2sc(C3CC3)nn12`, the compound was called inactive.

As for `CCc1nn2c(=O)cc(N3CCNCC3)nc2s1`, the Potency is 8.4 µM (active).

Take `CCc1nn2c(=O)cc(N3CCN(C)CC3)nc2s1`: the compound was called inactive.

As to `Cc1nn2c(=O)cc(N3CCNCC3)nc2s1`, the result was inactive.
